Our source for the Potency values is PubChem BioAssay AID504371 (National Center for Advancing Translational Sciences (NCATS), 2011).

Inconclusive results are not listed. Active and inactive are the calls of the source. The call rests on the fitted dose curve; in most records, active means well fitted curve in the direction sought with a large enough effect; inconclusive means small, poorly fitted or top-dose-only effect, or another doubt; inactive means no such curve, though single readings can be large or run the other way.

A short description of the assay: qHTS Assay for Compounds Blocking the Interaction Between CBF-beta and RUNX1 for the Treatment of Acute Myeloid Leukemia: ME-1 cellular proliferation, SAR for Probe. Particulars: ME-1 cell proliferation, ATP luminescence, 48 h. The text has this: NIH Chemical Genomics Center [NCGC] NIH Molecular Libraries Probe Production centers Network [MLPCN] MLPCN Grant: X01MH083259-01 Assay Submitter (PI): Paul Liu NCGC Assay Overview: Core Binding Factor (CBF) abnormalities are associated with 20-25% of all acute myeloid leukemias (AML), of which 5-10% are further sub classified as acute myelomonocytic leukemia with eosinophilia, also known as M4Eo in the FAB classification scheme. This subtype of leukemia is usually associated with chromosome 16 inversion (p13:q22). Chromosome 16 inversion results in formation of the fusion oncogene CBFB-MYH11, which encodes the fusion protein CBF-beta-SMMHC. […] It has been hypothesized that the interference of CBF-beta and RUNX1 binding could have therapeutic implications for patients with CBF mediated leukemias. We developed a CBF-beta and RUNX1 binding assay in AlphaScreenTM format and optimized it for high throughput screening to search for inhibitors. The goal of this project is to screen MLPCN's compound collection (MLSMR) for identifying the inhibitors of the interaction between CBF-beta and RUNX1 proteins as research probes. If these probes work well in the animal models, the ultimate goal of this project is to development a new drug treatment for this disease. The present assay assesses compounds ability to slow cellular proliferation in a CBFb dependent cell line, ME-1.
NCGC Assay protocol: 2uL/well media was dispensed per well into 1536-well white solid-bottom plates using Multidrop Combi dispenser. Subsequently, 23 nL/well compound solutions or DMSO controls were dispensed to the assay plates via a pintool workstation. […] The plates were incubated at 37 °C with 5% CO2 and 95% humidity for 48 hours, and then ATP content was measured following the addition of 4uL/well of ATPlite reagent and a 20 min incubation on a ViewLux plate reader.
On the technique in general: In qHTS, concentration-response curves come from the screen itself.
With `CCN(CC)CCN1C(=O)CN=C(c2ccccn2)c2cc(Cl)ccc21`, the Potency was 109 µM (active).
For the compound `CCN(CC)CCN1C(=O)CN=C(c2ccc[nH]2)c2cc(Cl)ccc21`, the Potency was 137 µM (active).
To `CN1C(=O)CN=C(c2ccc[nH]2)c2cc(Cl)ccc21` (tested in a mixture with another compound) belongs 27.4 µM (active).
